From PubChem BioAssay (EPA / NIEHS)
Calls of active or inactive are those of the source. How the source made its calls: active means hit-call score of the fitted dose curve at least 0.9, where 1 is the maximum; inconclusive means response in the unintended direction; inactive means score below 0.9.

Biological target: Peroxisome proliferator-activated receptor gamma (Homo sapiens) (UniProt P37231)
Assay: OT_PPARg_PPARgSRC1_1440: Odyssey Thera (OT) 24-hour Protein-Complementation Assay for Peroxisome Proliferator-activated Receptor Gamma/ SRC-1 Co-activator (AID 2283388);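 further: nuclear to cytoplasmic ratio of reconstituted Venus YFP fluorescence in fixed imaged cells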
Method in brief: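 Cells carrying the PPARg/SRC-1 fragment-complementation reporter receive compound for 24 hours, are fixed and counterstained with Draq5, then imaged. Increased nuclear relative to cytoplasmic YFP fluorescence above DMSO baseline indicates binding activity.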

Peroxisome proliferator-activated receptor gamma (Homo sapiens), sequence (P37231 whole entry, looked up): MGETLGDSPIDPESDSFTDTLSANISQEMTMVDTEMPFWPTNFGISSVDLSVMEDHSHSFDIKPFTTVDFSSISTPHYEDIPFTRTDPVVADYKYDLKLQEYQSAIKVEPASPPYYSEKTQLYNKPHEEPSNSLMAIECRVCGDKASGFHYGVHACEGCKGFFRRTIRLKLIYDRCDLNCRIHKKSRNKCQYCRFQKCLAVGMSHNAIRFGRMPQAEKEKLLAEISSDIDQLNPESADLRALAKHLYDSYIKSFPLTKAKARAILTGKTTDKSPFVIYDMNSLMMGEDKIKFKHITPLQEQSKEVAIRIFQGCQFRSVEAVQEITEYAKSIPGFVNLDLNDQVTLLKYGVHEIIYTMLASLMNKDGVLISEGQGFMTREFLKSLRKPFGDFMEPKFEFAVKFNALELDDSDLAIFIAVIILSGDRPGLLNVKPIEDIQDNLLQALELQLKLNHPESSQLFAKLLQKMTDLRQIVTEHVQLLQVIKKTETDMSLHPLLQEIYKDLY

outcome, inactive:
CCc1cc(Cc2cc(CC)cc(C(C)(C)C)c2O)c(O)c(C(C)(C)C)c1
CCOc1ccc(N=Nc2ccc(C=Cc3ccc(N=Nc4ccc(OCC)cc4)cc3S(=O)(=O)O)c(S(=O)(=O)O)c2)cc1
CCCCCC(C)=O
CCCCCCCCSCCO
CCCCCC(=O)CC
O=C(c1ccccc1)C(O)c1ccccc1 (stereo not drawn)
C=Cc1ccc(C)cc1
CCCCCCC(C)(C)S
CCCCCCCCCCCC(=O)OCC(O)CO (stereo not drawn)
OCCc1ccccc1
CCCCCCCCC=CCCCCCCCC1=NCCN1CCO
Cc1ccc(S(N)(=O)=O)cc1
COc1ccccc1N=Nc1c(S(=O)(=O)O)cc2cc(S(=O)(=O)O)cc(NC(C)=O)c2c1O
[O-]n1ccccc1=S.[O-]n1ccccc1=S.[Zn+2]
O=C(O)c1ccc(O)cc1
C=CC(C)(O)CCC=C(C)C (stereo not drawn)
O=Cc1ccccc1S(=O)(=O)O
OCC#CCO
CCCCCCC(CO)CCCC (stereo not drawn)
CSCCC=O
CN1C(=O)c2ccccc2C1=O
CCCC(=O)OC(C)(C)Cc1ccccc1
O=C1OC[C@H](Cc2cccc(O)c2)[C@H]1Cc1cccc(O)c1
O=C1OC(=O)c2c(Cl)c(Cl)c(Cl)c(Cl)c21
O=c1c(O)c(-c2ccc(O)cc2)oc2cc(O)cc(O)c12
C=C(C)C(=O)OCCOC1CC2CC1C1C=CCC21 (stereo not drawn)
CCCCCCCC/C=C\CCCCCCCC(=O)OCC
CS(=O)(=O)OCCCCOS(C)(=O)=O
CCCCOC(=O)CCCCCCCC(=O)OCCCC
CCc1ccc(O)cc1
CCCCCCCCc1ccc(S(=O)(=O)O)cc1
O=CCc1ccccc1
C=C1C[C@]23C[C@@]1(O)CC[C@H]2[C@@]12C=C[C@H](O)[C@@](C)(C(=O)O1)[C@H]2[C@@H]3C(=O)O
